# HP1b chromo inh – inhibitors of HP1-beta chromodomain binding to methylated histone tails | P83916 | AlphaScreen HP1-beta / biotin-H3K9me3 peptide binding | Potency, µM (series often up to 114 µM), without a hit: at the top dose activity change, negative = inhibition, most hits filed as inhibitors | 390,000 compounds, 0.56% hits | AID 540317; further: nearly all actives have a fitted effect of over 70% in size
# Target sequence (P83916 whole entry, looked up): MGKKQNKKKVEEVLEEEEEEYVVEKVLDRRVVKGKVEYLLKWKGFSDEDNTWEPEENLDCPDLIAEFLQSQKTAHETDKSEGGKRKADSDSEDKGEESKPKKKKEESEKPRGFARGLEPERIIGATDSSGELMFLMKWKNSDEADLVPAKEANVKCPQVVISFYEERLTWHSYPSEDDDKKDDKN
#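 HP1-beta protein (50 nM final) preincubated 30 min at room temperature with biotinylated H3(1-18)K9me3 peptide (50 nM) in PBS pH 7.4, 0.01% Tween-20, then compound added for 30 min. AlphaScreen streptavidin donor/nickel chelate acceptor beads (10 ug/mL final), 30 min dark, luminescence read.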
# Sfp PPTase inh – Sfp phosphopantetheinyl transferase inhibition | Q9F4F7 | Biochemical Sfp PPTase activity, qHTS | Potency, µM, for inactives: largest response in the series, negative = inhibition, usual class: inhibitors | 310,000 compounds, 3.5% hits | AID 1490;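 further: the enzyme is Sfp with the accession as filed and its product quenches rhodamine fluorescence; 0% = enzyme reaction without inhibitor and -100% = no enzyme wells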
#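 Reaction rates are the 30-min fluorescence difference (ex 525, em 598 nm) in wells containing 15 nM Sfp, 5 uM rhodamine-CoA and 12.5 uM BHQ-2-YbbR at pH 7.6 with 10 mM MgCl2.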
# BAZ2B inh – inhibitors of human BAZ2B bromodomain | Q9UIF8 | AlphaScreen BAZ2B-H3K14Ac peptide displacement | Potency, µM (doses to about 114 µM), for the others: top-dose activity change, negative = inhibition, most hits filed as inhibitors | 360,000 compounds, 4.4% hits | AID 504333; further: on the % scale 0 is the no-effect control and ±100 the full control effect; nearly all actives have a fitted effect of over 60% in size
#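 BAZ2B (50 nM) with biotin-H3(5-23)K14Ac peptide (50 nM) in PBS pH 7.4, 0.01% Tween-20, preformed 30 min, then compound 30 min at room temperature; top concentration 110uM. AlphaScreen streptavidin donor/nickel chelate acceptor beads (10 ug/mL final), 20 min dark, signal read.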
# G9a block – inhibitors of human histone lysine methyltransferase G9a. Q96KQ7. Potency, µM (highest dose often 102 µM), inactives show at the top dose activity, negative = inhibition, hits mostly inhibitors. 350,000 compounds, 8.8% hits. AID 504332. G9a H3K9 monomethylation, AlphaScreen, 2 h; further: on the % scale 0 is the no-effect control and ±100 the full control effect; nearly all actives have a fitted effect of over 75% in size
# Target sequence (Q96KQ7 913-1193 limits assumed): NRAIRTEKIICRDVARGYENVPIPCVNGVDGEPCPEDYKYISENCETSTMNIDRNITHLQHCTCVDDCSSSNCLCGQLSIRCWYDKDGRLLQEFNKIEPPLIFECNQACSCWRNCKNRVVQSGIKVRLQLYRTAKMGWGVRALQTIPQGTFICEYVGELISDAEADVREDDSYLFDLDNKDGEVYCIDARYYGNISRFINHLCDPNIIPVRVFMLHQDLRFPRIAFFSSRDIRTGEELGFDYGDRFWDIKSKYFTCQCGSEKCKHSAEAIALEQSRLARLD
#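 AlphaScreen read-out: biotin-H3K9 peptide (500 nM) methylation by 20 nM enzyme with 20 uM SAM, 2 h at room temperature after 15 min compound preincubation; anti-monomethyl H3K9 antibody plus donor/acceptor beads, 10 min dark.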
# JMJD2A Tudor – blocks the human JMJD2A Tudor domain; AlphaScreen JMJD2A-Tudor / H3K4me3 peptide binding; Potency, µM (highest dose often 114 µM), without a hit: top-dose activity change, negative = inhibition, most hits filed as inhibitors; 390,000 compounds, 4.4% hits; further: on the % scale 0 is the no-effect control and ±100 the full control effect; nearly all actives have a fitted effect of over 50% in size
# L3MBTL1 inh – blocks human L3MBTL1 | Q9Y468 | AlphaScreen L3MBTL1–H3K9me1 peptide binding | 230,000 compounds, 0.66% hits | Potency, µM (doses to about 57.1 µM), for the others: top-dose activity, negative = inhibition, usual class: inhibitors; further: on the % scale 0 is the no-effect control and ±100 the full control effect; nearly all actives have a fitted effect of over 60% in size
#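 AlphaScreen proximity signal between nickel-chelate acceptor and streptavidin donor beads (final 10 ug/mL) reports binding of 50 nM L3MBTL1 to 75 nM biotin-H3 K9me1 peptide; complex incubated with compounds 30 min at room temperature; cefsulodin titration as control.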
# An asterisk follows results filed as active; ? = inconclusive; . = not tested or not shown; [ ] = another dose, or the depositor's remark. Most compounds without a hit are left out; they make up all but 12% or so of the library. The call rests on the fitted dose curve; in most records, active means well fitted curve in the direction sought with a large enough effect; inconclusive means small, poorly fitted or top-dose-only effect, or another doubt; inactive means no such curve, though single readings can be large; an effect the other way counts as inactive or inconclusive. Potency means the concentration at half of the fitted maximal effect.
SMILES,HP1b chromo inh,Sfp PPTase inh,BAZ2B inh,G9a block,JMJD2A Tudor,L3MBTL1 inh
COc1ccc(N2CCN(C(=O)c3ccccc3NC(=O)c3ccccc3)CC2)cc1,-11%,2%,-38%,45µM*,-31%,.
CCCCC1=CC2=C(c3ccco3)C(=O)C(C)(OC(=O)c3ccc(OC)cc3)C(=O)C2=CN1CC1CC1 (stereo unspecified),-24%,17%,?,?,?,.
Cc1cccnc1Nc1nc(-c2ccccn2)cs1,20%,6%,14µM*,19%[12.7 µM],45µM*,.
Cc1ccccc1N1CCN(Cc2c[nH]c3ccccc23)CC1,?,-18%,?,32µM*,5µM*,.
O=S1(=O)N=C(OCc2ccccc2)c2ccccc21,.,.,.,.,-19%,.
O=C(/C=C\c1ccccc1)Oc1cccc2cccnc12,40%,?,40µM*,23%,3%,?
O=C(Cc1cc(=O)[nH][nH]1)N/N=C/c1c(Cl)cccc1Cl,1%,50µM*,-36%,3%[59 µM],-32%,-8%
S=c1[nH]cc(-c2ccccc2)[nH]1,0%,-2%,-8%,-130%[59 µM],25µM*,.
CC(=O)NC1=C(N(C)C2CCS(=O)(=O)C2)C(=O)c2ccccc2C1=O (stereo unspecified),10%,-9%,-24%,7.9µM*,-3%,-18%
C[N+]12CCCCC1[C@@H](CO)CCC2 (stereo partly specified),14%,3%,-33%,50µM*,-12%,.
Oc1cc2c(cc1O)[C@H](c1ccccc1)CNCC2,.,79µM*,.,.,.,.
COc1ccccc1NC(=O)CSc1nc2c(sc3ccccc32)c(=O)n1CCN(C)C,40%,40µM*,-32%,?,-24%,.
O=C(NCc1ccco1)c1cc([N+](=O)[O-])ccc1Cl,33%,1%,-12%,.,9%,5%
COc1ccccc1-c1cn[nH]c(=S)n1,?,45µM*,-36%,?,50µM*,-11%
O=C(/C=C/c1ccco1)c1ccc(NC(=O)C23CC4CC(CC(C4)C2)C3)cc1,?,3.5µM*,35µM*,4.5µM*,?,22µM*
Cc1cccc(C(CC(=O)NCc2ccco2)c2ccccc2)c1O (stereo unspecified),42%,3%,?,45µM*,-21%,-9%
CC(=O)C1=C(C)NC(SCC(=O)c2ccccc2)=C(C#N)C1CC(C)C (stereo unspecified),44%,20µM*,?,?,56µM*,.
C[C@@H]1CN([C@@H](C)CO)C(=O)c2cc(NC(=O)Nc3ccccc3)ccc2O[C@H]1CN(C)C(=O)Nc1cccc2ccccc12,24%,.,.,.,-14%,-2%
Cc1sc2ccccc2[n+]1CCC(C)S(=O)(=O)[O-] (stereo unspecified),63%,45µM*,-10%,3%[59 µM],-17%,-1%
COc1ccc(S(=O)(=O)N2CCOCC2)cc1NC(=O)CN1CCN(C)CC1,14%,.,-1%,-12%[59 µM],-11%,-7%
Cc1ccc(NC(=O)CSc2nnc(-c3ccc(Br)cc3)o2)c(C)c1,71%,.,4%,-1%[59 µM],-7%,.
Cc1cc(C)cc(NC(=S)N2CC(C)OC(C)C2)c1 (stereo unspecified),37%,5%,-5%,14%,1%,.
CCN(Cc1ccccc1)C(=O)CSc1nncn1C,28%,8%,?,56µM*,-23%,3%
Cc1ccc(S(=O)(=O)/N=C(/NC(=S)Nc2cccc(C)c2)c2ccccc2)cc1,?,50µM*,-4%,?,-35%,.
O=S(=O)(O)CCCS(=O)(=O)O,.,16%,.,-43%[12.7 µM],.,.

# From PubChem BioAssay
